Test results reported in PubChem BioAssay AID651919 (Sanford-Burnham Center for Chemical Genomics, 2012).
“And” between values parts separate entries of the source, which are not always exact repeats. Equal entries are not always repeated.

Each molecule was assayed against C-X-C chemokine receptor type 5 (Homo sapiens) (UniProt P32302) (assay: CXCR6 and CXCR5 receptor antagonist panel, profiling panel, selectivity assay for CXCR6 antagonist project, cell-based, CHO-K1 PathHunter beta-arrestin, luminescence, set 4 (AID 651919)). Conditions: run 1, at 79 µM (top of the series).

| Compound | inhibition |
| --- | --- |
| COc1ccc(C(=O)NC2CC3CCCC(C2)N3CC(=O)Nc2ccc(Cl)cc2)cc1OC (centres undefined) | 0.551% |
| Cc1ccc(NC(=O)CN2C3CCCC2CC(NC(=O)c2ccc4c(c2)OCO4)C3)cc1 (centres undefined) | 42% |
| COc1ccc(NC(=O)CN2C3CCCC2CC(NC(=O)c2ccc4c(c2)OCO4)C3)cc1 (centres undefined) | 21% |
| O=C(CN1C2CCCC1CC(NC(=O)c1ccccc1)C2)Nc1ccccc1 (centres undefined) | 8.48% |
| COc1cc(C(=O)NC2CC3CCCC(C2)N3CC(=O)Nc2ccc(F)cc2)cc(OC)c1OC (centres undefined) | 1.06% |
| COc1ccc(NC(=O)CN2C3CCCC2CC(NC(=O)c2ccc(OC)c(OC)c2)C3)cc1 (centres undefined) | -3.99% |
| O=C(CN1C2CCCC1CC(NC(=O)c1ccc3c(c1)OCO3)C2)Nc1ccc(F)cc1 (centres undefined) | 6.87% |
| COc1cccc(C(=O)NC2CC3CCCC(C2)N3CC(=O)Nc2ccc(F)cc2)c1 (centres undefined) | -4.11% |
| COc1ccc(CN2C3CCCC2CC(NC(=O)c2cc(OC)c(OC)c(OC)c2)C3)cc1 (centres undefined) | 37% |
| COc1cc(OC)cc(C(=O)NC2CC3CCCC(C2)N3CC(=O)Nc2ccc(Cl)cc2)c1 (centres undefined) | 22.6% |
| COc1cc(C(=O)NC2CC3CCCC(C2)N3CC(=O)Nc2ccccc2)cc(OC)c1OC (centres undefined) | 8.6% and 15.6% |
| COc1cc(OC)cc(C(=O)NC2CC3CCCC(C2)N3CC(=O)Nc2ccc(F)cc2)c1 (centres undefined) | 32.4% |
| COc1ccc(C(=O)NC2CC3CCCC(C2)N3CC(=O)Nc2ccc(Cl)cc2)cc1 (centres undefined) | 34.5% |
| COc1ccc(C(=O)NC2CC3CCCC(C2)N3CC(=O)Nc2ccccc2)cc1OC (centres undefined) | 16.5% |
| COc1cc(C(=O)NC2CC3CCCC(C2)N3CC(=O)Nc2ccc(C)cc2)cc(OC)c1OC (centres undefined) | 2.28% |
| COc1cc(OC)cc(C(=O)NC2CC3CCCC(C2)N3CC(=O)Nc2ccccc2)c1 (centres undefined) | 37.4% |
| COc1cc(C(=O)NC2CC3CCCC(C2)N3CC(=O)Nc2ccc(Cl)cc2)cc(OC)c1OC (centres undefined) | -11.9% |
| COc1ccc(C(=O)NC2CC3CCCC(C2)N3CC(=O)Nc2ccc(C)cc2)cc1OC (centres undefined) | 22.7% |
| COc1ccc(NC(=O)CN2C3CCCC2CC(NC(=O)c2cccc(OC)c2)C3)cc1 (centres undefined) | 8.8% |
